Results taken from publication PMC7862700, “An all-to-all approach to the identification of sequence-specific readers for epigenetic DNA modifications on cytosine”.

Legend:
Test in all cases: DAPPL (digital affinity profiling via proximity ligation, sequencing); 10 mM Tris-HCl pH 7.5, 50 mM NaCl, 1 mM DTT, 4% glycerol, room temperature, 30 min; GST-TFs on glutathione beads, 16-mer random dsDNA library, 0.1% formaldehyde crosslink after washing; high values mean tight binding
[1] = target: T1, FLI1 (Homo sapiens, UniProt Q01543 1-452); settings: protein: recombinant; tags: N-terminal GST; dsDNA, one strand shown
T1 sequence: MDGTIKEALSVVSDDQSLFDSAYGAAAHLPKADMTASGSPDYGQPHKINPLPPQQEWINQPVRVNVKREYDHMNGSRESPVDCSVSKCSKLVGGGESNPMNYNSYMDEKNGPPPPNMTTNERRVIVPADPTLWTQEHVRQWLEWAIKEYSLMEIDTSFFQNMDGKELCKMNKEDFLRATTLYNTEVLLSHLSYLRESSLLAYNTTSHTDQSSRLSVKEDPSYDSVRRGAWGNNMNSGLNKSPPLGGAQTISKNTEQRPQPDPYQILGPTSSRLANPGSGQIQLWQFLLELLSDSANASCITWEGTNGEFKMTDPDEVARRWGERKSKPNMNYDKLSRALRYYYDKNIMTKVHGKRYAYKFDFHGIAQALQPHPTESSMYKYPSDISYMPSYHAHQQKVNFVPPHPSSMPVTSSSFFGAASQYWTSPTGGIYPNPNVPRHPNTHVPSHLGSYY
Summary of the method: (§1)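 Beads coated with glutathione captured GST-fused human transcription factors that had been expressed in yeast, and the factors were then given DNA barcodes and pooled with a tag-only sample. The pools were incubated with 200 nmole of a random double-stranded 16-mer DNA library in Tris/NaCl/DTT/glycerol buffer for 30 min at room temperature, washed, crosslinked with 0.1% formaldehyde and proximity-ligated with BsaI/T4 ligase at 37 °C for 1 h. PCR amplification and Illumina NextSeq500 sequencing came last. Binding signal is each hexamer's read frequency for a factor divided by its frequency for the tag-only sample.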

[2] = target: T2, ELK1 (Homo sapiens, UniProt P19419 1-428); settings: protein: recombinant; tags: N-terminal GST; dsDNA, one strand shown
T2 sequence: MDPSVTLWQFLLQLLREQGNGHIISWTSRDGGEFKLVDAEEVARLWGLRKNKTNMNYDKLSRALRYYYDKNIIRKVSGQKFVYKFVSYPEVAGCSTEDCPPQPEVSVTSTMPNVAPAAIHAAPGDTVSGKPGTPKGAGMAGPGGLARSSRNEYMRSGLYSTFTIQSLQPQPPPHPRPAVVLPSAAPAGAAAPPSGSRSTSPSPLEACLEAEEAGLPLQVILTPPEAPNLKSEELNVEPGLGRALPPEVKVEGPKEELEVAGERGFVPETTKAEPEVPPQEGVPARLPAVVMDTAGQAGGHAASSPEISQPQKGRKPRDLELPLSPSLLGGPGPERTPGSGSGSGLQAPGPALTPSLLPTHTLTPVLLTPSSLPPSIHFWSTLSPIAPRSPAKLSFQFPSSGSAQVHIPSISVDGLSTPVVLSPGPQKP
Summary of the method: as §1

[3] = target: T3, GABPA (Homo sapiens, UniProt Q06546 1-454); settings: protein: recombinant; tags: N-terminal GST; dsDNA, one strand shown
T3 sequence: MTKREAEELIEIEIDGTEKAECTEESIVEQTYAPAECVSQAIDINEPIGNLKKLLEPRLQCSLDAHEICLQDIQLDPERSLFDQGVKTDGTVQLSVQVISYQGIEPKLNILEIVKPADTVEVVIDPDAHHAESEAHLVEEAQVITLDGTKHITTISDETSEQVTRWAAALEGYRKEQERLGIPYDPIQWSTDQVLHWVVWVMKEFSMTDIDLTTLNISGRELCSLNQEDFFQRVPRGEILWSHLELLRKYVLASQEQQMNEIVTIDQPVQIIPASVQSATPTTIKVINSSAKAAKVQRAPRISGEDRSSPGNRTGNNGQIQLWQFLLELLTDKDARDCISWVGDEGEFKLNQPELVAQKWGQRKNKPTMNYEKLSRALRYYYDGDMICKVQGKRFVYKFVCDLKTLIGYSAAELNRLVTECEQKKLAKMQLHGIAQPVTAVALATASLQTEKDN
Summary of the method: as §1

[4] = target: T4, ERG (Homo sapiens, UniProt P11308 1-479); settings: protein: recombinant; tags: N-terminal GST; dsDNA, one strand shown
T4 sequence: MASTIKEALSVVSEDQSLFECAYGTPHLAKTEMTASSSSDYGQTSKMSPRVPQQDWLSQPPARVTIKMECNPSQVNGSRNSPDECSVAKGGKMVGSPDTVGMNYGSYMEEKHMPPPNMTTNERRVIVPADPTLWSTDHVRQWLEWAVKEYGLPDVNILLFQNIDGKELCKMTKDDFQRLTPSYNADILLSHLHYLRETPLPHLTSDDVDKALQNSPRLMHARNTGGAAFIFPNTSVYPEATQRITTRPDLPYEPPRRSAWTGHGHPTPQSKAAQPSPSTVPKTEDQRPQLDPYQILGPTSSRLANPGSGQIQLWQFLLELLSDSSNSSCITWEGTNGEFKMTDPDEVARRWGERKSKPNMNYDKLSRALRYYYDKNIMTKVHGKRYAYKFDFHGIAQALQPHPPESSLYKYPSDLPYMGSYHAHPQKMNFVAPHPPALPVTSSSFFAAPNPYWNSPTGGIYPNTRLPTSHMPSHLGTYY
Summary of the method: as §1

[5] = target: ELF1 (Homo sapiens, UniProt P32519 1-619); settings: protein: recombinant; tags: N-terminal GST; dsDNA, one strand shown
Summary of the method: as §1

[6] = target: T5, EHF (Homo sapiens, UniProt Q9NZC4 1-300); settings: protein: recombinant; tags: N-terminal GST; dsDNA, one strand shown
T5 sequence: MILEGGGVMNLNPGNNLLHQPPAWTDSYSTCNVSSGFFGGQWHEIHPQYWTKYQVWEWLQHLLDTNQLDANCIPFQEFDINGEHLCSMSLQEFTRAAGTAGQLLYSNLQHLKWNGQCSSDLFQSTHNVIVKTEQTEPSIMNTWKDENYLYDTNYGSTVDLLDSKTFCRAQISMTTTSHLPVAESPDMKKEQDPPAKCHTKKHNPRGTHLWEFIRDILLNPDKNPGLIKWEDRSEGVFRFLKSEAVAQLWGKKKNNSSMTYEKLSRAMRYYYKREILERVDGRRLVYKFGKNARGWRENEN
Summary of the method: as §1

[7] = target: SPI1 (Homo sapiens, UniProt P17947 1-270); settings: protein: recombinant; tags: N-terminal GST; dsDNA, one strand shown
Summary of the method: as §1

[8] = target: SPIB (Homo sapiens, UniProt Q01892 1-262); settings: protein: recombinant; tags: N-terminal GST; dsDNA, one strand shown
Summary of the method: as §1

[9] = target: T6, ELK3 (Homo sapiens, UniProt P41970 1-407); settings: protein: recombinant; tags: N-terminal GST; dsDNA, one strand shown
T6 sequence: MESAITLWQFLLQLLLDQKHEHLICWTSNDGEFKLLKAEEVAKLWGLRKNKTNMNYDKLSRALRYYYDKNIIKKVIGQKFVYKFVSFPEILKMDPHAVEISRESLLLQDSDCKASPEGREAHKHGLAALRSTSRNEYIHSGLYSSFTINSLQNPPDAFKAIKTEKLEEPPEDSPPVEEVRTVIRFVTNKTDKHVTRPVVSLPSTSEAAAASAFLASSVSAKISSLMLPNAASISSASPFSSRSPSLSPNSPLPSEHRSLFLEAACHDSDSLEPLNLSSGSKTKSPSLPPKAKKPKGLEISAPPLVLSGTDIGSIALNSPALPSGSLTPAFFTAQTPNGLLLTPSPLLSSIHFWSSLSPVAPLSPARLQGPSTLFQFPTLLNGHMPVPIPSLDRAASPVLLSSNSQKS
Summary of the method: as §1

[10] = target: T7, FEV (Homo sapiens, UniProt Q99581 1-238); settings: protein: recombinant; tags: N-terminal GST; dsDNA, one strand shown
T7 sequence: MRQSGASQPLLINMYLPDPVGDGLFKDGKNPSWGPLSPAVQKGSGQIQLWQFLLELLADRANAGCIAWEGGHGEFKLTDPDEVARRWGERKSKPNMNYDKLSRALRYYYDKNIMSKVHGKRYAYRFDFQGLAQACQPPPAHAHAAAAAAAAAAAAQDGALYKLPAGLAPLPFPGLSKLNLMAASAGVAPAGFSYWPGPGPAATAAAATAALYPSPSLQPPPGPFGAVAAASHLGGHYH
Summary of the method: as §1

[11] = target: ETV5 (Homo sapiens, UniProt P41161 1-510); settings: protein: recombinant; tags: N-terminal GST; dsDNA, one strand shown
Summary of the method: as §1

[12] = target: HSF1 (Homo sapiens, UniProt Q00613 1-529); settings: protein: recombinant; tags: N-terminal GST; chain copies: 3; dsDNA, one strand shown
Summary of the method: as §1

[13] = target: T8, SPIC (Homo sapiens, UniProt Q8N5J4 1-248); settings: protein: recombinant; tags: N-terminal GST; dsDNA, one strand shown
T8 sequence: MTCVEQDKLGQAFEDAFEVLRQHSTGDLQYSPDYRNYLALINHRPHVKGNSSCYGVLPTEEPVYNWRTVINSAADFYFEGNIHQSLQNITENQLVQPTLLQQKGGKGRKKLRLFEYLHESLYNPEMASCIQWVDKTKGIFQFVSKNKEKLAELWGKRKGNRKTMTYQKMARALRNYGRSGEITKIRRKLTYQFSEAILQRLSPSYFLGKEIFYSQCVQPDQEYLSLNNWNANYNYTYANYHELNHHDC
Summary of the method: as §1

[14] = target: ELF4 (Homo sapiens, UniProt Q99607 1-663); settings: protein: recombinant; tags: N-terminal GST; dsDNA, one strand shown
Summary of the method: as §1

[15] = target: T9, ELK4 (Homo sapiens, UniProt P28324-2 1-405); settings: protein: recombinant; tags: N-terminal GST; dsDNA, one strand shown
T9 sequence: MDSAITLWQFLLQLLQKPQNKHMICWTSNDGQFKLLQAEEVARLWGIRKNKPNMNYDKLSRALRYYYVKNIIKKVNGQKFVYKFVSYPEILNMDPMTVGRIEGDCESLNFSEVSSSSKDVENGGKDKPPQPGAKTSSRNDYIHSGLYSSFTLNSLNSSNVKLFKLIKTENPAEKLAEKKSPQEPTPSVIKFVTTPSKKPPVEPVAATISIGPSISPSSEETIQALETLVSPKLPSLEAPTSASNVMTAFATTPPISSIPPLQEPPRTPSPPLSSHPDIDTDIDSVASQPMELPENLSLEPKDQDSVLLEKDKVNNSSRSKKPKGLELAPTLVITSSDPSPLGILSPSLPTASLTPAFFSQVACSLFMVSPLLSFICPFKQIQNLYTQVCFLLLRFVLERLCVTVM
Summary of the method: as §1

[16] = target: T10, ETV2 (Homo sapiens, UniProt O00321 1-342); settings: protein: recombinant; tags: N-terminal GST; dsDNA, one strand shown
T10 sequence: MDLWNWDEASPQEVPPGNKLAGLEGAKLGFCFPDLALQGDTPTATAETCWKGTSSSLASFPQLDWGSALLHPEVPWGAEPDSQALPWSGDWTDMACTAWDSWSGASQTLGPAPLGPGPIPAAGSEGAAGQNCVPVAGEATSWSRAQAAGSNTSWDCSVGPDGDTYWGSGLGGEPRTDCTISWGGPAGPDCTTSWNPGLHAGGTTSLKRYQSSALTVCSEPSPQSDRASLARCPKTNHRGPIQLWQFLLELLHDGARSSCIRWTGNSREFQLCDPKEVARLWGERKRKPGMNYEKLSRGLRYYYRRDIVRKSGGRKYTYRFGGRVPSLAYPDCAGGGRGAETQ
Summary of the method: as §1

[17] = target: T11, ELF3 (Homo sapiens, UniProt P78545 1-371); settings: protein: recombinant; tags: N-terminal GST; dsDNA, one strand shown
T11 sequence: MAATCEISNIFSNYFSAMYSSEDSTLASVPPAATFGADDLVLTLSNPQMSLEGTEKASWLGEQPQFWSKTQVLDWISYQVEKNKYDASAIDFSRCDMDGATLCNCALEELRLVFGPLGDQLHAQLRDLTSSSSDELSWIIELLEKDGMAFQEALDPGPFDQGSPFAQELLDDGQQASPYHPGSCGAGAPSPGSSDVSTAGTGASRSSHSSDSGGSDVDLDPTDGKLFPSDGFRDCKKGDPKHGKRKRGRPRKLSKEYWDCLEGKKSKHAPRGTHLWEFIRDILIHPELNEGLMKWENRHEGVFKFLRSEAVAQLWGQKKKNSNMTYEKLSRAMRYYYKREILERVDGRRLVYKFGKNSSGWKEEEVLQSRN
Summary of the method: as §1

[18] = target: CRX (Homo sapiens, UniProt O43186 1-299); settings: protein: recombinant; tags: N-terminal GST; dsDNA, one strand shown
Summary of the method: as §1

[19] = target: ETV1 (Homo sapiens, UniProt P50549 1-477); settings: protein: recombinant; tags: N-terminal GST; dsDNA, one strand shown
Summary of the method: as §1

ELF4, sequence (Q99607 whole entry): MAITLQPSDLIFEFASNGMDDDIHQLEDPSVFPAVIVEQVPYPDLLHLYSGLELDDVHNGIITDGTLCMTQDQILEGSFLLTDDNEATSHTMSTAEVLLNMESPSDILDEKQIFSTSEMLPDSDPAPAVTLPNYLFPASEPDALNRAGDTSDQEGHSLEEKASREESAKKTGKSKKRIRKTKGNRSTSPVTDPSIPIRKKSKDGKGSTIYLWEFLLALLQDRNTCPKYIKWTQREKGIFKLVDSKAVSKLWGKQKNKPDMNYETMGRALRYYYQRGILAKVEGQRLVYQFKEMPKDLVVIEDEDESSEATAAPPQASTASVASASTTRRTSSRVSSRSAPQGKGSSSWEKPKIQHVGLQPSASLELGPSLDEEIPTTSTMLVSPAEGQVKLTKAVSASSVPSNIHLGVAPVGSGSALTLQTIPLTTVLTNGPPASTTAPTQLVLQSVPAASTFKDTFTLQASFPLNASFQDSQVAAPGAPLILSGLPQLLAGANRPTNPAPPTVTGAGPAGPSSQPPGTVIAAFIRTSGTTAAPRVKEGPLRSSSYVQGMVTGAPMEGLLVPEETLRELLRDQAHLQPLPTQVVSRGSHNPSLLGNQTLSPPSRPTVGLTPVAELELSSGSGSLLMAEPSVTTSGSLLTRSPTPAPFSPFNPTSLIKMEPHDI
ETV1, sequence (P50549 whole entry): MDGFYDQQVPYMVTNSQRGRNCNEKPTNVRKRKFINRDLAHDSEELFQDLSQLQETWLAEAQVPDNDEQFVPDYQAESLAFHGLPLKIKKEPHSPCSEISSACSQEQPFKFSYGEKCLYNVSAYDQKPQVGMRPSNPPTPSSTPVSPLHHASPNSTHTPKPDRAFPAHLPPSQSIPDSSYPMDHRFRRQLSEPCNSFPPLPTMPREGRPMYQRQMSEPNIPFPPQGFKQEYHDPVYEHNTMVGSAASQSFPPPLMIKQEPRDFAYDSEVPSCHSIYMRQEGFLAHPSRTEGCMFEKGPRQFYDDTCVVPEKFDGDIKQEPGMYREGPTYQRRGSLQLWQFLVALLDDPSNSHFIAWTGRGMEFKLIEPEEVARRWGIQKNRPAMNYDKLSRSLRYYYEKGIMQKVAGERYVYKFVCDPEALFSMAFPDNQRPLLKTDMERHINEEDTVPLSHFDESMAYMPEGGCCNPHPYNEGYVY
ELF1, sequence (P32519 whole entry): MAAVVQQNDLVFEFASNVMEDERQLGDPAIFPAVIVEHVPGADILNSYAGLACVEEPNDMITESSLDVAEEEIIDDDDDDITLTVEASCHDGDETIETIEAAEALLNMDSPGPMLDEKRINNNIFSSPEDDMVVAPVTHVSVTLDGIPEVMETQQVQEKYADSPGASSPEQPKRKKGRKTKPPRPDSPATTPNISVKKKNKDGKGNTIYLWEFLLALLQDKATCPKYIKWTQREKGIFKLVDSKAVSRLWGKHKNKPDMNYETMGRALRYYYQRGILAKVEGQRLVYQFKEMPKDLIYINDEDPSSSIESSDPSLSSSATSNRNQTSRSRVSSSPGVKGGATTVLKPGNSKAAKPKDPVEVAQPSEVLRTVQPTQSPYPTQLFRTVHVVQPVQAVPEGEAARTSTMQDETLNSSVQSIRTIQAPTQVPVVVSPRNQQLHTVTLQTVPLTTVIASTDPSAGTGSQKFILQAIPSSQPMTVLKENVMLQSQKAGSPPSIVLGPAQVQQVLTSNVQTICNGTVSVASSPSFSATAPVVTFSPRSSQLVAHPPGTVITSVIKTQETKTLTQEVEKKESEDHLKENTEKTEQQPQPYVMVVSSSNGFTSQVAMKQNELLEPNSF
SPIB, sequence (Q01892 whole entry): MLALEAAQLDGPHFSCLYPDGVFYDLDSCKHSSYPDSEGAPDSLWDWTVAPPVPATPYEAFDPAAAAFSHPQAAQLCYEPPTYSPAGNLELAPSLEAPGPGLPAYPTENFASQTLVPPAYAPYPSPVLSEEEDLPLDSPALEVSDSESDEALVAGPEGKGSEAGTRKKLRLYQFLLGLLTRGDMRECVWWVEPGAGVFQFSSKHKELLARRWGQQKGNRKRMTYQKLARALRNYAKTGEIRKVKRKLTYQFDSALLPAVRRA
ETV5, sequence (P41161 whole entry): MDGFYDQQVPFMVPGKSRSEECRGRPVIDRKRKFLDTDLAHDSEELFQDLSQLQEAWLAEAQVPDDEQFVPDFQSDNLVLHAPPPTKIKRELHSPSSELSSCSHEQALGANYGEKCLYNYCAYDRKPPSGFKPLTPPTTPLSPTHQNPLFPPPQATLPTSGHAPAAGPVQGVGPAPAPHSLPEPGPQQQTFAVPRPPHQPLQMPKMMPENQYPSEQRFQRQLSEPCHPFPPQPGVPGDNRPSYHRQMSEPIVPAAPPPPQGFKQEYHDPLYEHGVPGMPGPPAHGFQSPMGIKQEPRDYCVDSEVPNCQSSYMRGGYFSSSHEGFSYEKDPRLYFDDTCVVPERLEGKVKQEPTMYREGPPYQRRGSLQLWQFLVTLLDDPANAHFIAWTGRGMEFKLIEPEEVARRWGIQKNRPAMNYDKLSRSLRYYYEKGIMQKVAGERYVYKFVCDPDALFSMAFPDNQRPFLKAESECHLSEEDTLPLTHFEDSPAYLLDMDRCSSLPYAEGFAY
HSF1, sequence (Q00613 whole entry): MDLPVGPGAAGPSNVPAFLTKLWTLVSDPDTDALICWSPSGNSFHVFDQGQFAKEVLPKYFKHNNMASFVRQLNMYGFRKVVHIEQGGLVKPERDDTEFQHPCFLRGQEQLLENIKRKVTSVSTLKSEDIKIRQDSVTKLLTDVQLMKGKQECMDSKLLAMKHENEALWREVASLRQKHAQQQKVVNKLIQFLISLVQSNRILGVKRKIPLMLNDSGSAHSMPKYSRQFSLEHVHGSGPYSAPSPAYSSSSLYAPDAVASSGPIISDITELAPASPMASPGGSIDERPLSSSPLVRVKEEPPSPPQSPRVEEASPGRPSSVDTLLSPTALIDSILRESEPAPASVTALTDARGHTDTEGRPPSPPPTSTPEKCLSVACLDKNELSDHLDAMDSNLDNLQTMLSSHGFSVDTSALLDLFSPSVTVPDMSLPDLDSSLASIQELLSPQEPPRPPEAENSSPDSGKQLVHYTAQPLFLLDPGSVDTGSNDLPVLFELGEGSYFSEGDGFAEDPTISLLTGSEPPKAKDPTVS
CRX, sequence (O43186 whole entry): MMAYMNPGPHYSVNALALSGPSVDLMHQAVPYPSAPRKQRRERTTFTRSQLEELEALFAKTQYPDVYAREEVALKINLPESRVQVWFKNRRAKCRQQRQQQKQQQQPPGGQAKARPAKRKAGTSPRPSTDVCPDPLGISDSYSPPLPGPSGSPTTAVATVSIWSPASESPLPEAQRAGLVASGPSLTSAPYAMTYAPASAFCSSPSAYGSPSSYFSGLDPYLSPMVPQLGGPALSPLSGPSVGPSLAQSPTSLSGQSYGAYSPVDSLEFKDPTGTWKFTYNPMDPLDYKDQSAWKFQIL

AAAGTA
binding signal [1]: 1.14 fold enrichment (6-mer frequency, TF over GST control)
binding signal [2]: 1.1 fold enrichment (6-mer frequency, TF over GST control)
binding signal [3]: 1.17 fold enrichment (6-mer frequency, TF over GST control)
binding signal [4]: 1.13 fold enrichment (6-mer frequency, TF over GST control)
binding signal [5]: 1.13 fold enrichment (6-mer frequency, TF over GST control)
binding signal [6]: 1.15 fold enrichment (6-mer frequency, TF over GST control)
binding signal [7]: 1.1 fold enrichment (6-mer frequency, TF over GST control)
binding signal [8]: 1.18 fold enrichment (6-mer frequency, TF over GST control)
binding signal [9]: 1.24 fold enrichment (6-mer frequency, TF over GST control)
binding signal [10]: 1.11 fold enrichment (6-mer frequency, TF over GST control)
binding signal [11]: 1.09 fold enrichment (6-mer frequency, TF over GST control)
binding signal [12]: 1.29 fold enrichment (6-mer frequency, TF over GST control)
binding signal [13]: 1.04 fold enrichment (6-mer frequency, TF over GST control)
binding signal [14]: 1.17 fold enrichment (6-mer frequency, TF over GST control)
binding signal [15]: 1.13 fold enrichment (6-mer frequency, TF over GST control)
binding signal [16]: 1.11 fold enrichment (6-mer frequency, TF over GST control)
binding signal [17]: 1.11 fold enrichment (6-mer frequency, TF over GST control)
binding signal [18]: 1.35 fold enrichment (6-mer frequency, TF over GST control)
binding signal [19]: 1.18 fold enrichment (6-mer frequency, TF over GST control)
